Screening results: PubChem BioAssay, several laboratories
PfHsp90 yeast 2 = growth inhibition of PfHsp90-expressing yeast, primary screen, antimalarial PfHsp90 inhibitor project, S. cerevisiae, BacTiter-Glo luminescence, single point, set 2 | BacTiter-Glo ATP, 48 h; yeast lacking PDR1 and PDR3 efflux regulators | inhibition, % at 9.4 µM | hit rate 0.32% among 310,000;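 active = every replicate shows inhibition above about 80%, whatever the replicate mean, limit read from the data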;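 also: 0% = DMSO neutral controls and 100% = 20 µM radicicol positive controls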
TIM10 inh = growth inhibitors of isogenic TIM10 control yeast, primary screen, counter-screen for tim10-1 yeast inhibitor project, luminescence, uHTS; hit rate 1.4% among 330,000; S. cerevisiae TIM10 strain growth, BacTiter-Glo luminescence, 24 h; AID 463195, 2010; inhibition, % at 10 µM;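 active = inhibition of 40% or more at the single tested concentration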;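 also: wild-type TIM10 isogenic control strain grown at permissive 25 °C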
tim10-1 inh = growth inhibitors of tim10-1 mutant yeast, primary screen, luminescence, uHTS; S. cerevisiae tim10-1 ts strain growth, BacTiter-Glo, 24 h; inhibition, % at 20 µM; hit rate 2.2% among 330,000;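 active = inhibition of at least 40%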;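 also: mutant grown at 25 °C; 0% = DMSO wells with yeast and 100% = wells holding no yeast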
SKKanGAS inh = S. pyogenes SKKanGAS growth inhibitors in kanamycin, primary screen, streptokinase expression inhibitor project, SKKanGAS strain, BacTiter-Glo luminescence; 6 h; inhibition, % at 7.5 µM; hit rate 1.3% among 300,000; AID 1662, 2009;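 active = mean replicate score, as percent of positive control median, at least 50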;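 also: strain carries kanamycin resistance gene driven by streptokinase promoter and grows in 40 µg/ml kanamycin; loss of luminescence reflects streptokinase promoter inhibition or plain growth inhibition; 0% = median of DMSO wells and 100% = positive control at its reference dose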
tim23-1 inh = growth inhibitors of tim23-1 mutant yeast, primary screen, luminescence, uHTS | AID 463212, 2010 | inhibition, % at 20 µM | S. cerevisiae tim23-1 growth, BacTiter-Glo luminescence, 24 h | hit rate 1.3% among 330,000;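 active = growth inhibition of the mutant yeast at or above 50%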;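 also: temperature-sensitive mutant grown at 25 °C; plate controls were DMSO-treated mutant yeast for no effect and medium wells lacking yeast for full effect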
tim10-1 conf = growth inhibitors of tim10-1 mutant yeast, confirmation, single concentration, luminescence, S. cerevisiae; shares compounds with tim10-1 inh; S. cerevisiae tim10-1 ts strain growth, BacTiter-Glo, 24 h; inhibition, % at 20 µM; hit rate 56% among 7,400;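 active = inhibition of yeast growth at or above a set limit in either of two repeat tests at 20 µM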;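 also: tim10-1 mutant grown at permissive 25 °C to find synthetic lethal compounds; 0% = DMSO yeast wells and 100% = medium wells without yeast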
tim10 confirm = growth inhibitors of wild-type TIM10 yeast, confirmation, counter-screen for tim10-1 synthetic lethality project, single concentration, luminescence, S. cerevisiae; shares compounds with TIM10 inh; S. cerevisiae tim10 strain growth, BacTiter-Glo luminescence, 24 h; inhibition, % at 10 µM; hit rate 63% among 4,600; AID 463215, 2010;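 active = inhibition of yeast growth at or above a set limit in either of two replicates at 10 µM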;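 also: this counterscreen used the strain with wild-type TIM10; 0% = yeast with DMSO and 100% = medium wells lacking yeast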
tim23-1 conf = tim23-1 mutant yeast growth inhibitors, confirmation, luminescence, single concentration. S. cerevisiae tim23-1 growth, BacTiter-Glo luminescence, 24 h. AID 463218, 2010. shares compounds with tim23-1 inh. inhibition, % at 20 µM. hit rate 83% among 4,400;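 active = inhibition above about 39% in either of two replicate wells at 20 µM, limit read from the data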;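 also: temperature-sensitive tim23-1 mutant grown at 25 °C; 0% = DMSO wells with yeast and 100% = medium wells without yeast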
Starred values were filed as active, the others as inactive; nt = not tested or not shown. A selection: hits, their analogues and other compounds. The true share with any hit is near 4.4%.

SMILES | PfHsp90 yeast 2 | TIM10 inh | tim10-1 inh | SKKanGAS inh | tim23-1 inh | tim10-1 conf | tim10 confirm | tim23-1 conf
O=C(CS(=O)c1ccc(C(F)(F)F)cc1[N+](=O)[O-])Oc1ccc(Cl)cc1 (stereo unspecified) | -7 | 55* | 47* | -5 | 70* | 47* | 36* | 67*
FC(F)(F)c1cnc(NNC(=S)Nc2ccc(Cl)cc2)c(Cl)c1 | 12 | 10 | 28 | 16 | 6 | nt | nt | nt
N#C/C(=C\c1ccc(F)c(F)c1)C(=O)NC1CCCCC1 | -2 | 65* | 52* | 10 | 68* | 65* | 78* | 59*
C/C(=N\OCc1ccc(C#N)cc1)c1ccccc1 | 1 | -14 | 1 | 0 | 12 | nt | nt | nt
CC(/C=C/c1ccccc1)=N\Nc1nc(C)cc(C)n1 | 0 | 8 | 17 | 0 | 25 | nt | nt | nt
C[C@@]12C(=O)Nc3ccc(Cl)cc3C(=O)N1[C@H]1c3cc(Cl)ccc3OC[C@@H]1[C@@H]2c1ccccc1 | -37 | 22 | 20 | nt | 34 | nt | nt | nt
O=C1C(N2CCOCC2)=C(n2nnc3ccccc32)C(=O)c2ccccc21 | 38 | 78* | 64* | 30 | 83* | 60* | 69* | 89*
Cc1ccc(Cl)cc1N1CCN(C(=O)CCCn2c(=O)c3cccn3c3cccnc32)CC1 | -7 | 20 | 36 | 32 | 35 | nt | nt | nt
CCOc1ccccc1NC(=O)NCCCCc1ccccc1 | -1 | 10 | -3 | 8 | 10 | nt | nt | nt
COc1cccc(CNC(=O)COC(=O)c2nc(Cl)c(Cl)c(Cl)c2Cl)c1 | -9 | 37 | 56* | nt | 60* | 46* | nt | 57*
CCOc1ccc2nc(NC(=O)c3ccoc3C)sc2c1 | 79* | 68* | 75* | 91* | 80* | 76* | 69* | 85*
CCOC(=O)c1nnc(-c2cccs2)nc1NC(C)C | 3 | 23 | 47* | -9 | 55* | 42* | nt | 44*
CCOC(=O)c1c(NC(=O)C2C3CCC(O3)C2C(=O)O)sc(C)c1-c1ccc(F)cc1 (stereo unspecified) | 16 | 12 | 13 | 11 | 10 | nt | nt | nt
COC(=O)COc1ccc(-c2ccccc2)cc1C=O | -4 | 73* | 66* | -3 | 65* | 60* | 73* | 83*
COc1cc(Cl)ccc1OCc1cc(C(=O)N(C)C2CC(C)(C)NC(C)(C)C2)no1 | -7 | 0 | -22 | -4 | -15 | nt | nt | nt
CCc1[nH]nc2c1C(c1ccc(C)o1)C(C#N)=C(N)O2 (stereo unspecified) | nt | -3 | -2 | -3 | -2 | nt | nt | nt
Oc1ccc(/C=N/NC(=S)NCc2ccco2)cc1 | -4 | 7 | 1 | 5 | 3 | nt | nt | nt
CC(Nc1ccc(Cl)cc1)c1cc(Cl)ccc1O (stereo unspecified) | 3 | 29 | 66* | 2 | 64* | 58* | nt | 52*
CC(C)(C)c1cc(NCCCn2ccnc2)n2ncc(-c3ccccc3)c2n1 | 21 | 15 | 51* | 40 | 60* | 30* | nt | 59*
O=C1c2ccccc2NC(c2ccc(-c3ccc(F)cc3)o2)N1O (stereo unspecified) | -11 | -4 | 5 | nt | 19 | nt | nt | nt
NN(Cc1ccccc1)C(=S)Nc1ccc(Cl)c(Cl)c1 | 6 | 50* | 41* | 29 | 71* | 66* | 51* | 69*
CCCOc1ccc2c(c1)C(=NN=C(N)N)c1cc(OCCC)ccc1-2 | 0 | 32 | 76* | 12 | 62* | 38* | nt | 33
CC1CCCCC1NC(=O)/C(C#N)=C/c1ccc(OCC(N)=O)cc1 (stereo unspecified) | 25 | 45* | 48* | -5 | 55* | 33* | 16 | 50*
COc1ccc(C(=O)NN2CCOCC2)cc1 | -23 | -3 | -24 | 5 | -8 | nt | nt | nt
CCOC(=O)N1C(=O)[C@](c2ccc(Cl)cc2)(C(C)C)N1C(=O)OCC | -16 | 39 | 42* | 8 | 61* | 42* | nt | 56*
SMILES | PfHsp90 yeast 2 | TIM10 inh | tim10-1 inh | SKKanGAS inh | tim23-1 inh | tim10-1 conf | tim10 confirm | tim23-1 conf
COc1ccccc1N1CCN(Cc2cc(Br)c(O)c3ncccc23)CC1 | -70 | -9 | 54* | 82* | 68* | 19 | nt | 57*
COc1ccccc1/C=C(\C#N)C(=O)c1cccn1C | 13 | 22 | 43* | 2 | 59* | 30 | nt | 50*
C=CC[C@H](CC(=O)N[C@H](CO)Cc1ccccc1)C(=O)N[C@@H](COC(=O)[C@H](CC=C)CC(=O)OC(C)(C)C)Cc1c[nH]c2ccccc12 | 20 | 1 | 8 | nt | 3 | nt | nt | nt
Cc1noc(C)c1NC(=O)Nc1ccc2c(c1)C(=O)N([C@H](C)CO)C[C@H](C)[C@@H](CN(C)S(=O)(=O)c1ccccc1)O2 | -2 | 0 | 12 | nt | 6 | nt | nt | nt
COC(=O)c1ccccc1NS(=O)(=O)c1ccc(Cl)nc1 | nt | 24 | 15 | -2 | 16 | nt | nt | nt
Cc1ccc([C@@H]2CC=C(C(=O)O)CN2S(=O)(=O)c2ccc(C)cc2)cc1 | 7 | 5 | 9 | nt | 15 | nt | nt | nt
O=C(Nc1ncc([N+](=O)[O-])s1)c1ccco1 | 38 | 46* | 40* | 14 | 53* | 40* | 23 | 48*
COc1c(C)cc(Br)cc1C(=O)Nc1ccccc1N1CCN(C(=O)c2ccccc2)CC1 | -52 | 13 | 9 | 38 | 24 | nt | nt | nt
COc1cccc(C(=O)O[C@@H]2[C@H](Cc3ccccc3)NS(=O)(=O)[C@H]3C[C@@H]4C=C[C@]23O4)c1 | 0 | 0 | 15 | nt | 18 | nt | nt | nt
CC(=O)N1c2ccccc2Sc2ccccc21 | -9 | -13 | -6 | 0 | -4 | nt | nt | nt
O=C(OCc1cc(=O)n2ccsc2n1)c1ccccc1NCCO | 13 | -17 | -8 | nt | -6 | nt | nt | nt
Cc1cc(C)n2nc(C(=O)OCC(=O)N(C)C3CCS(=O)(=O)C3)nc2n1 (stereo unspecified) | 15 | 14 | 0 | nt | 13 | nt | nt | nt
Cc1cccc(C(=O)NCCC(=O)Nc2ccc(F)c([N+](=O)[O-])c2)c1 | 11 | 0 | -10 | -2 | 2 | nt | nt | nt
Cc1ccc(-c2csc(NC(=O)c3ccc(F)cc3)c2C(=O)O)cc1 | 34 | 82* | 81* | 26 | 77* | 82* | 94* | 88*
Cc1ccc(C=C2C(Cl)=C(Cl)C(Cl)=C2Cl)cc1 | nt | 64* | 64* | 78* | 74* | 78* | 78* | 53*
CCOc1ccccc1N1CC(C(=O)N(Cc2nnc(-c3ccccc3Cl)o2)C2CC2)CC1=O (stereo unspecified) | -4 | 3 | 12 | -1 | 10 | nt | nt | nt
C[C@@H]1C=CC(=O)O[C@@H]1c1ccc(Cl)cc1 | nt | 43* | 45* | 8 | 56* | 41* | 41* | 40*
